# Results reported in PubChem BioAssay (NCI).
# Compounds without any hit were thinned out: in the full panel of roughly 79,000, 15% have a hit. Values without a mark were called inactive. Active and inactive are the calls of the source. Rule as the data show it: active = growth inhibition above about 70%; inactive = the rest.
# What was measured:
# [1] = NCI Yeast Anticancer Drug Screen. Data for the rad52 strain (AID 147);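 also: 0% = growth of vehicle-treated control cultures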; details: S. cerevisiae rad52 mutant growth inhibition, hits give high values
# Procedure, shortened: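 Here a repair-compromised yeast strain receives each compound; its growth is then quantified and normalised to vehicle-only controls.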
# [2] = NCI Yeast Anticancer Drug Screen. Data for the wt1 strain (AID 149);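 also: 0% = growth of vehicle-treated wt1 cultures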; details: S. cerevisiae wt1 strain (SPY 50644) growth inhibition, hits give high values
# Procedure, shortened: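 Using yeast strain wt1, compound-induced growth inhibition was determined against vehicle-treated cultures.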
# [3] = NCI Yeast Anticancer Drug Screen. Data for the mgt1 strain (AID 153); details: S. cerevisiae mgt1 mutant growth inhibition, hits give high values
# Procedure, shortened: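 Measured: inhibition of mgt1 yeast growth by compound, normalized to vehicle-treated cultures.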
# [4] = NCI Yeast Anticancer Drug Screen. Data for the rad50 strain (AID 155);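 also: 0% = growth of vehicle-only cultures of the same strain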; details: S. cerevisiae rad50 strain growth inhibition, hits give high values
# Procedure, shortened: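 Relative growth inhibition (compound vs vehicle) was measured in yeast with a defined repair-gene alteration.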
# [5] = NCI Yeast Anticancer Drug Screen. Data for the mec2-1 strain (AID 157); details: S. cerevisiae mec2-1 strain, hits give high values
# Procedure, shortened: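 Using mec2-1 yeast: add compound, measure growth, express inhibition versus vehicle-treated cultures.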
# [6] = NCI Yeast Anticancer Drug Screen. Data for the rad14 strain (AID 159);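 also: 0% = growth of vehicle-treated control cultures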; details: S. cerevisiae rad14 strain growth inhibition, hits give high values
# Procedure, shortened: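 Screen for anticancer potential: a yeast strain altered in DNA damage repair is grown with compound, and reduced growth is quantified against vehicle controls.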
# [7] = NCI Yeast Anticancer Drug Screen. Data for the sgs1 mgt1 strain (AID 161);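 also: 0% = growth of cultures given vehicle only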; details: S. cerevisiae sgs1 mgt1 strain, hits give high values
# Procedure, shortened: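 This yeast growth screen uses a strain with defined DNA-repair lesions; compound-treated growth is compared with vehicle-treated growth.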
# [8] = NCI Yeast Anticancer Drug Screen. Data for the CLN2oe strain (AID 163);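 also: 0% = growth of vehicle-only control cultures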; details: S. cerevisiae CLN2oe strain, hits give high values
# Procedure, shortened: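 Whole-cell yeast growth assay. A strain engineered for altered cell-cycle control received compound, and inhibition relative to vehicle-treated cultures was recorded.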
# [9] = NCI Yeast Anticancer Drug Screen. Data for the cln2 rad14 strain (AID 165);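 also: 0% = growth equal to vehicle treated cultures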; details: S. cerevisiae cln2 rad14 strain, hits give high values
# Procedure, shortened: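 Yeast strain cln2 rad14, bearing defects in cell cycle control and DNA repair, serves as the test system; values reflect growth inhibition compared with vehicle.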
# [10] = NCI Yeast Anticancer Drug Screen. Data for the bub3 strain (AID 167); details: S. cerevisiae bub3 mutant strain, hits give high values
# Procedure, shortened: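 Screening used yeast with an engineered genetic alteration affecting cell cycle control. Compound-exposed cultures were compared with vehicle cultures, and reduced growth was taken as inhibition.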
# [11] = NCI Yeast Anticancer Drug Screen. Data for the wt2 strain (AID 169);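 also: 0% = growth of vehicle-treated yeast cultures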; details: S. cerevisiae wt2 strain growth inhibition, hits give high values
# Procedure, shortened: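 Treated yeast vs. vehicle-treated yeast: growth inhibition determined.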
# [12] = NCI Yeast Anticancer Drug Screen. Data for the mlh1 strain (AID 171);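 also: 0% = growth of vehicle-treated control cultures of the same strain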; details: S. cerevisiae mlh1 strain growth inhibition, hits give high values
# Procedure, shortened: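 A yeast strain with a defined genetic lesion serves as the test organism. Cultures receive compound or vehicle, and growth is measured.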
# [13] = NCI Yeast Anticancer Drug Screen. Data for the sgs1 strain (AID 173);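 also: 0% = growth of vehicle-only control cultures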; details: S. cerevisiae sgs1 mutant, hits give high values
# Procedure, shortened: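 A genetically defined yeast mutant is incubated with the test compound, and its growth is compared to that of the same strain given vehicle.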
# [14] = NCI Yeast Anticancer Drug Screen. Data for the mlh1 rad18 strain (AID 175); details: S. cerevisiae mlh1 rad18 strain growth inhibition, hits give high values
# Procedure, shortened: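 Steps: expose repair-defective yeast to compound; measure growth; express inhibition against vehicle-treated controls.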
# [15] = NCI Yeast Anticancer Drug Screen. Data for the rad18 strain (AID 177); details: S. cerevisiae rad18 mutant growth inhibition, hits give high values
# Procedure, shortened: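 Measured value is growth inhibition of a yeast strain bearing a DNA repair alteration, referenced to vehicle-treated cells.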
# [16] = at 5.0 µM (retest, dose inferred, filed as 0.5)
# [17] = at 50.0 µM (retest, dose inferred, filed as 5.0)
smiles,measurement,setting,value
CCN(CC)CCNc1ccc2ncn3c4ccc(O)cc4c(=O)c1c23,growth inhibition,[1]; at 1.2 µM,9%
same,growth inhibition,[1]; at 3.7 µM,28%
same,growth inhibition,[1]; at 11.0 µM,56%
same,growth inhibition,[1]; at 33.0 µM,75% (active)
same,growth inhibition,[1]; at 100.0 µM,85% (active)
same,growth inhibition,[2]; at 1.2 µM,0%
same,growth inhibition,[2]; at 3.7 µM,-2%
same,growth inhibition,[2]; at 11.0 µM,-4%
same,growth inhibition,[2]; at 33.0 µM,-2%
same,growth inhibition,[2]; at 100.0 µM,1%
same,growth inhibition,[3]; at 1.2 µM,-3%
same,growth inhibition,[3]; at 3.7 µM,-6%
same,growth inhibition,[3]; at 11.0 µM,-1%
same,growth inhibition,[3]; at 33.0 µM,1%
same,growth inhibition,[3]; at 100.0 µM,1%
same,growth inhibition,[4]; at 1.2 µM,13%
same,growth inhibition,[4]; at 3.7 µM,32%
same,growth inhibition,[4]; [16],65%
same,growth inhibition,[4]; at 11.0 µM,65%
same,growth inhibition,[4]; at 33.0 µM,81% (active)
same,growth inhibition,[4]; [17],65%
same,growth inhibition,[4]; at 50.0 µM,-6.6%
same,growth inhibition,[4]; at 100.0 µM,87% (active)
same,growth inhibition,[5]; at 1.2 µM,-3%
same,growth inhibition,[5]; at 3.7 µM,-3%
same,growth inhibition,[5]; [16],18%
same,growth inhibition,[5]; at 11.0 µM,-2%
same,growth inhibition,[5]; at 33.0 µM,4%
same,growth inhibition,[5]; [17],18%
same,growth inhibition,[5]; at 50.0 µM,3.05%
same,growth inhibition,[5]; at 100.0 µM,22%
same,growth inhibition,[6]; at 1.2 µM,2%
same,growth inhibition,[6]; at 3.7 µM,-1%
same,growth inhibition,[6]; at 11.0 µM,3%
same,growth inhibition,[6]; at 33.0 µM,3%
same,growth inhibition,[6]; at 100.0 µM,6%
same,growth inhibition,[7]; [16],13%
same,growth inhibition,[7]; [17],13%
same,growth inhibition,[7]; at 50.0 µM,-33.6%
same,growth inhibition,[8]; at 1.2 µM,-4%
same,growth inhibition,[8]; at 3.7 µM,1%
same,growth inhibition,[8]; at 11.0 µM,0%
same,growth inhibition,[8]; at 33.0 µM,2%
same,growth inhibition,[8]; at 100.0 µM,-1%
same,growth inhibition,[9]; [16],18%
same,growth inhibition,[9]; [17],18%
same,growth inhibition,[9]; at 50.0 µM,19.9%
same,growth inhibition,[10]; at 1.2 µM,-7%
same,growth inhibition,[10]; at 3.7 µM,-9%
same,growth inhibition,[10]; [16],30%
same,growth inhibition,[10]; at 11.0 µM,3%
same,growth inhibition,[10]; at 33.0 µM,4%
same,growth inhibition,[10]; [17],30%
same,growth inhibition,[10]; at 50.0 µM,8.45%
same,growth inhibition,[10]; at 100.0 µM,-11%
same,growth inhibition,[11]; at 1.2 µM,-1%
same,growth inhibition,[11]; at 3.7 µM,1%
same,growth inhibition,[11]; at 11.0 µM,-3%
same,growth inhibition,[11]; at 33.0 µM,1%
same,growth inhibition,[11]; at 100.0 µM,-2%
same,growth inhibition,[12]; at 1.2 µM,-5%
same,growth inhibition,[12]; at 3.7 µM,-4%
same,growth inhibition,[12]; at 11.0 µM,-2%
same,growth inhibition,[12]; at 33.0 µM,-5%
same,growth inhibition,[12]; at 100.0 µM,10%
same,growth inhibition,[13]; at 1.2 µM,-4%
same,growth inhibition,[13]; at 3.7 µM,-6%
same,growth inhibition,[13]; at 11.0 µM,-6%
same,growth inhibition,[13]; at 33.0 µM,-4%
same,growth inhibition,[13]; at 100.0 µM,-1%
same,growth inhibition,[14]; [16],25%
same,growth inhibition,[14]; [17],25%
same,growth inhibition,[14]; at 50.0 µM,64.7%
same,growth inhibition,[15]; at 1.2 µM,0%
same,growth inhibition,[15]; at 3.7 µM,-4%
same,growth inhibition,[15]; at 11.0 µM,-11%
same,growth inhibition,[15]; at 33.0 µM,-8%
same,growth inhibition,[15]; at 100.0 µM,-14%
